We go through 22 molecules from PubChem BioAssay.

As usually defined, the inhibition is the drop in the measured response relative to a control, in per cent.

Assay [1] can be described thus: polyglutamine-triggered caspase-3 activation inhibitors, cell-based (AID 1583). The settings on record: polyglutamine-induced caspase-3 activation, cell assay; stronger effect = higher value;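 tested at 10 µM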.
A short description of assay [2]: suppressors of polyQ aggregation in yeast, 75Q-TubU reporter (AID 1593). Particulars: Yeast 75Q polyglutamine aggregation reporter.
Assay [3] is described as follows: rescue of polyQ-huntingtin neuronal dysfunction in worms, whole organism, C. elegans mechanosensory neurons, N-terminal huntingtin (AID 1599). Particulars: touch response, stronger effect = higher value.
Assay [4] can be described thus: inhibitors of mitochondrial cytochrome c release, biochemical, purified mitochondria (AID 1603).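 Also: mouse liver mitochondria challenged with calcium chloride; signal normalized to the plate average as 100%.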 Particulars: stronger effect = lower value.
The nature of assay [5]: inhibitors of polyQ protein aggregation (AID 1604). Particulars: polyglutamine-induced protein aggregation inhibition assay; stronger effect = higher value; tested at 2.5 µM.
Assay [6] in a line: enhancers of glutamate uptake in motor neurons, MN-1 cell line (AID 1612).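 Also: tested at 1 µM final; 0% = mean of DMSO vehicle wells on each plate; positive means more glutamate uptake than control and negative means less.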 Particulars: MN-1 motor neuron cells, stronger effect = higher value.
Assay [7] can be described thus: reducers of polyQ inclusions in PC12 cells, cell-based, NGF-treated PC12, GFPQ80 (AID 1614).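 Also: lower means fewer inclusions and 0 means no inclusions at all.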 Particulars: PC12 NGF-treated GFP-polyQ80 inclusion reduction.
A short description of assay [8]: suppressors of polyglutamine aggregation in yeast, 75Q-TubH (AID 1616). The settings on record: S. cerevisiae 75Q-TubH polyglutamine aggregation suppression; stronger effect = higher value.
Assay [9] in a line: circadian clock period modulators, cell-based, LOPAC library, luminescence reporter (AID 2774).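 Also: values are relative to mean of DMSO wells on each plate.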 Particulars: circadian reporter cells, at 7 µM, actives lie on both sides.

Structures are written as SMILES. Values joined by “and” are separate entries in the source; they are usually repeats but may differ in a detail not shown here. Identical values can stand only once. For part of these data: Results with a measured potency or affinity are listed apart. Active and inactive are the calls of the source. No rule for the calls is given here.

As to `O=C(O)P(=O)(O)O`, the inhibition in [1] was -16.3%. This molecule also came in with a score in [2] of 1.28. This molecule also registered a rescue above control in assay [3] of 9.34. In addition, the cytochrome c release ratio in assay [4] came out at 0.68. Besides, the inhibition of aggregation in assay [5] is 30.6%. Further, in assay [6], the glutamate uptake change was -1.79%. This molecule returned an inclusion score in assay [7] of 2. Further, the aggregation suppression score in assay [8] was 1.5.
As for `CC(=O)Nc1ccccc1`, the inhibition in [1] was 14.3% and 16.3%. The score in assay [2] is 1.29 and 1.35. In addition, the rescue above control in assay [3] is -5.57 and 2.9. Further, the cytochrome c release ratio in [4] is 1.36 and 1.09. Moreover, the inhibition of aggregation in assay [5] is 42.4% and 85.9%. Moreover, the glutamate uptake change in assay [6] is 3.38% and -12.1%. In assay [7], this molecule returned an inclusion score of 2. In [8], the aggregation suppression score was 1.6 and 1.51.
For `CC(=O)OCC(COC(C)=O)OC(C)=O`, in assay [1], the inhibition is 0.15%. This molecule also registered a score in assay [2] of 1.44. Besides, the rescue above control in assay [3] was -1.97. Further, the cytochrome c release ratio in assay [4] is 1.1. For the same molecule, the inhibition of aggregation in [5] was determined as 72.7%. For the same molecule, the glutamate uptake change in [6] was -13.9%. This molecule also returned an inclusion score in [7] of 2. This molecule had an aggregation suppression score in assay [8] of 1.25.
Regarding `N[C@@H](CCC(=O)N[C@@H](CS)C(=O)NCC(=O)O)C(=O)O`, the inhibition in [1] is 17.6%. Besides, the score in [2] is 1.4. The rescue above control in assay [3] was -4.11. For the same molecule, the cytochrome c release ratio in assay [4] amounted to 0.98. For the same molecule, the inhibition of aggregation in [5] came out at 45.5%. Moreover, in assay [6], the glutamate uptake change stood at 13.8%. Moreover, the inclusion score in assay [7] stood at 2. This molecule gave an aggregation suppression score in assay [8] of 1.61.
Turning to `CC(=O)Oc1cccc(O)c1`, the inhibition in [1] is -9.3%. The molecule further showed a score in assay [2] of 1.19. For the same molecule, the rescue above control in [3] was 8.59. Besides, in [4], the cytochrome c release ratio is 0.86. Further, the inhibition of aggregation in assay [5] was -34.2%. Moreover, the glutamate uptake change in assay [6] is -3.14%. Moreover, the inclusion score in [7] is 2. In [8], this molecule returned an aggregation suppression score of 0.901.
On to `NS(=O)(=O)c1cc2c(cc1Cl)NC(C1CC3C=CC1C3)NS2(=O)=O` (stereo not drawn), for which the inhibition in assay [1] amounted to 13%. Further, the score in assay [2] worked out at 0.98. This molecule also gave a rescue above control in assay [3] of 1.81. Further, in [4], the cytochrome c release ratio was found to be 1.07. Also, in assay [5], the inhibition of aggregation worked out at 5.88%. Besides, the glutamate uptake change in assay [6] worked out at 1.35%. In [7], this molecule displayed an inclusion score of 2. Besides, the aggregation suppression score in assay [8] was 0.424. The period change in [9] was 0.225 h (inactive).
`NC(=O)c1ncn([C@@H]2O[C@H](CO)[C@@H](O)[C@H]2O)n1`: the inhibition in assay [1] came out at 21%. Moreover, the score in assay [2] is 1.56. In [3], this molecule gave a rescue above control of -2.31. For the same molecule, the cytochrome c release ratio in assay [4] was determined as 1.02. Besides, in assay [5], the inhibition of aggregation was 21.6%. Also, the glutamate uptake change in assay [6] came out at 14.1%. In [7], this molecule displayed an inclusion score of 1.5. Further, the aggregation suppression score in assay [8] stood at 1.25. For the same molecule, the period change in assay [9] is 0.065 h (inactive).
Regarding `Cc1c(C(N)=O)cc([N+](=O)[O-])cc1[N+](=O)[O-]`, in [1], the inhibition is -1.96%. Also, in [2], the score was 1.25. In [3], the rescue above control was found to be 5.37. In addition, the cytochrome c release ratio in assay [4] turned out to be 1.17. The inhibition of aggregation in [5] amounted to 82.7%. Moreover, the glutamate uptake change in assay [6] was -10.4%. Moreover, the inclusion score in assay [7] worked out at 2. This molecule had an aggregation suppression score in assay [8] of 0.968.
As for `COc1cccc(OC)c1C(=O)N[C@@H]1C(=O)N2[C@@H]1SC(C)(C)[C@@H]2C(=O)O`, the inhibition in assay [1] came out at 11.5%. This molecule came in with a score in [2] of 1.48. In addition, the rescue above control in assay [3] was -12.3. The cytochrome c release ratio in [4] is 0.93. Moreover, the inhibition of aggregation in [5] is 45.9%. For the same molecule, in [6], the glutamate uptake change came to 17.4%. Moreover, in [7], the inclusion score was 2. The molecule further registered an aggregation suppression score in assay [8] of 1.05.
Take `NC[C@H](O)c1ccc(O)c(O)c1`: the inhibition in assay [1] was 10.9%. Further, in assay [2], the score came out at 1.61. In addition, in assay [3], the rescue above control is -5.19. For the same molecule, the cytochrome c release ratio in assay [4] is 1.03. In addition, the inhibition of aggregation in [5] amounted to 44.7%. Further, the glutamate uptake change in [6] came out at 21.3%. The molecule further showed an inclusion score in assay [7] of 2. This molecule also displayed an aggregation suppression score in assay [8] of 1.39. Also, the period change in assay [9] is 0.04 h (inactive).
With `NC(=O)c1ncn([C@@H]2O[C@H](CO)[C@@H](O)[C@H]2O)c1O`, in assay [1], the inhibition came to 7.18%. Further, the score in [2] was determined as 1.36. Further, the rescue above control in assay [3] is -8.77. In addition, the cytochrome c release ratio in [4] came to 0.91. In addition, in assay [5], the inhibition of aggregation came to 49%. Besides, the glutamate uptake change in [6] is 20.3%. The molecule further had an inclusion score in assay [7] of 2. The same molecule gave an aggregation suppression score in [8] of 0.757. The period change in assay [9] was -0.05 h (inactive).
`Cc1cc(=O)[nH]c(=S)[nH]1`: the inhibition in assay [1] is -32.8%. Besides, the score in assay [2] was determined as 1.08. In assay [3], the rescue above control is -4.23. In addition, the cytochrome c release ratio in [4] came out at 0.82. The inhibition of aggregation in assay [5] is 69.4%. Further, the glutamate uptake change in assay [6] came out at 14.6%. Also, in [7], the inclusion score stood at 2. In assay [8], this molecule came in with an aggregation suppression score of 1.02.
`CC(=O)N[C@@H](CS)C(=O)O`: the inhibition in assay [1] was -21.7%. For the same molecule, the score in assay [2] worked out at 1.46. The molecule also registered a rescue above control in assay [3] of -1.36. Besides, in assay [4], the cytochrome c release ratio stood at 1.05. Besides, in [5], the inhibition of aggregation is 79.6%. Besides, the glutamate uptake change in assay [6] is -3.8%. This molecule showed an inclusion score in assay [7] of 2. Also, the aggregation suppression score in assay [8] is 1.2. Moreover, the period change in assay [9] was 0.1 h (inactive).
`O=c1cc[nH]c(=S)[nH]1`: in assay [1], the inhibition is 2.52%. Further, in [2], the score was found to be 1.24. The rescue above control in [3] is 1.48. Moreover, the cytochrome c release ratio in assay [4] amounted to 1.09. Further, the inhibition of aggregation in assay [5] is 41.5%. In addition, the glutamate uptake change in [6] was found to be 7.71%. In assay [7], the inclusion score was found to be 2. Further, in [8], the aggregation suppression score is 1.48.
Regarding `OC[C@H]1O[C@@H](O[C@@H]2[C@@H](CO)O[C@](O)(CO)[C@H]2O)[C@H](O)[C@@H](O)[C@H]1O`, the inhibition in assay [1] was -7.91%. This molecule also yielded a score in assay [2] of 1.23. In assay [3], this molecule yielded a rescue above control of -9.67. Moreover, the cytochrome c release ratio in assay [4] came to 1.19. Moreover, the inhibition of aggregation in assay [5] is 51.2%. For the same molecule, the glutamate uptake change in [6] came out at 8.9%. This molecule also displayed an inclusion score in [7] of 2. In addition, the aggregation suppression score in assay [8] was determined as 0.924.
Consider `COc1ccc(CN(CCN(C)C)c2ncccn2)cc1`, for which the inhibition in [1] is 10.6%. The same molecule registered a score in [2] of 1.36. The rescue above control in assay [3] was 1.69. For the same molecule, the cytochrome c release ratio in assay [4] came out at 1.27. Also, the inhibition of aggregation in [5] was 22.2%. In [6], the glutamate uptake change was -15.6%. Besides, the inclusion score in assay [7] came out at 2. This molecule also displayed an aggregation suppression score in assay [8] of 1.43.
With `CCC(=O)c1c(O)cc(O)cc1O`, in assay [1], the inhibition came to 6.37%. The same molecule registered a score in [2] of 0.94. In [3], this molecule returned a rescue above control of -3.67. Besides, the cytochrome c release ratio in assay [4] is 1.29. The inhibition of aggregation in assay [5] stood at 38.9%. In addition, the glutamate uptake change in assay [6] is -10.7%. Further, the inclusion score in assay [7] amounted to 2. The molecule further showed an aggregation suppression score in [8] of 1.29.
Turning to `NC(Cc1ccc(Cl)cc1)C(=O)O` (stereo not drawn), in assay [1], the inhibition turned out to be 2.04%. The score in assay [2] worked out at 1.27. In addition, in assay [3], the rescue above control turned out to be 22.3. Also, the cytochrome c release ratio in assay [4] is 0.79. Also, the inhibition of aggregation in assay [5] was 83.3%. In assay [6], the glutamate uptake change was -15.1%. The inclusion score in assay [7] came out at 2. In assay [8], the aggregation suppression score worked out at 1.23. Also, in [9], the period change is -0.015 h (inactive).
As for `CCCCCCCCCCCCCCCCCCOCC(O)CO` (stereo not drawn), in [1], the inhibition is -51.6%. Also, the score in assay [2] is 1.03. This molecule also had a rescue above control in assay [3] of 2.94. In assay [4], the cytochrome c release ratio was 1. The inhibition of aggregation in assay [5] came out at 34.7%. Also, the glutamate uptake change in assay [6] is 11.1%. The same molecule showed an inclusion score in assay [7] of 2. Further, the aggregation suppression score in [8] is 0.825.
In the case of `O=C1OCCN1/N=C/c1ccc([N+](=O)[O-])o1`, in [1], the inhibition amounted to 4.31%. Besides, the score in assay [2] came out at 0.66. Moreover, the rescue above control in assay [3] is 4.89. The cytochrome c release ratio in assay [4] came out at 1.17. Besides, in [5], the inhibition of aggregation is 27%. In addition, in assay [6], the glutamate uptake change came to 4.62%. For the same molecule, in assay [7], the inclusion score stood at 2. Besides, in assay [8], the aggregation suppression score amounted to 0.223.
Regarding `NC(=O)NO`, the inhibition in [1] is -0.33%. In assay [2], the score came out at 1.4. The molecule further gave a rescue above control in [3] of -1.6. For the same molecule, the cytochrome c release ratio in assay [4] was found to be 0.82. Moreover, the inhibition of aggregation in [5] came to 85.9%. Moreover, in [6], the glutamate uptake change was 1.4%. For the same molecule, the inclusion score in assay [7] stood at 2. For the same molecule, the aggregation suppression score in assay [8] was 1.3. Further, the period change in [9] is -0.055 h (inactive).
As to `Nc1nccs1`, the inhibition in [1] came out at 9.3%. The score in assay [2] was 1.44. Besides, the rescue above control in [3] was -9.08. Besides, in assay [4], the cytochrome c release ratio is 0.95. In addition, the inhibition of aggregation in [5] was determined as 30.7%. Further, the glutamate uptake change in assay [6] amounted to 28.6%. Also, in [7], the inclusion score came out at 2. The molecule further gave an aggregation suppression score in [8] of 1.04.
